# Results: PubChem BioAssay
# “And” between values parts separate entries of the source, which are not always exact repeats. Equal values may be shown once. The source made the active and inactive calls.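 The calls were made as follows, unless noted: active = compounds whose cell count with miR-34 switched on is under 0.7 times the count with it off; inactive = the rest.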
# What was measured:
# [1] = sensitizers of A549 cells to miR-34 induction, primary screen, imaging, A549 dox-inducible miR-34, nuclei and caspase counts (AID 1347080); conditions: A549 miR-34 inducible, Hoechst nuclei count, 48 h; also: test concentration not given here
# [2] = survival rescue of mitochondrial mutant cells in low glucose, primary screen, MELAS cybrids, Rieske KO mouse fibroblasts, CellTiter-Glo (AID 1508586;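 active = mean z-score across replicates of 1.96 or higher in either the MELAS or the Rieske mutant cell line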;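 also: test concentration not given here; z relative to plate mean and SD of compound and empty wells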)
# [3] = viability rescue of complex I mutant cybrids, primary screen, cell-based, galactose medium, ATP luminescence (AID 1645843;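 active = z-score of at least 1.8 in each of two replicates, scored against plate mean and spread of sample wells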;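 also: positive z means more ATP and so rescue of galactose-driven cybrid death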); conditions: complex I mutant cybrid cells, 72 h, stronger effect = higher value
# [4] = stronger effect = lower value, cell number ratio, induced over uninduced
# [5] = measured here: relative caspase fold change +Dox/-Dox
# [6] = measured here: total cells with miR-34 induction, stronger effect = lower value
# [7] = measured here: total cells without miR-34 induction
# [8] = MELAS cybrid survival, CellTiter-Glo 48 h, stronger effect = higher value
# [9] = Rieske KO mouse fibroblast survival, CellTiter-Glo 72 h
Compound,"fold change [1, 4]","fold change [1, 5]","cell count [1, 6]","cell count [1, 7]","z-score [2, 8]","z-score [2, 9]",z-score [3]
CC(C)(C)c1cn(C2CCN(C(=O)c3cnc4ccccc4n3)CC2)nn1,0.867 (inactive),1.26,7870,9080,0.15 (inactive),-0.382,-0.44 (inactive)
COc1ccc(OC)c2c1c(C)cc(=O)n2C,0.823 (inactive),0.693,8060,9790,-0.469 (inactive),0.131,-0.615 (inactive)
O=C(O)c1cnc(-c2ccccc2)[nH]1,0.939 (inactive),0.271,8980,9570,-0.137 (inactive),-0.215,0.375 (inactive)
O=C(C=Cc1ccc(O)c(O)c1)NCCc1ccc(O)cc1,0.861 (inactive),0.612,8240,9580,-0.586 (inactive),-0.131,0.38 (inactive)
Cc1cc(-c2csc(Nc3ccc(C(=O)O)c(O)c3)n2)ccc1F,0.849 (inactive),0.325,8200,9650,2.38 (active),-0.525,1.02 (inactive)
CC(=O)C=Cc1cn(C)c2ccccc12,0.824 (inactive),0.579,7690,9340,1.15 (inactive),0.123,0.49 (inactive)
CCn1nccc1NC(=O)Cn1cc(-c2ccc(C(=O)N3CCCC3)cn2)cn1,0.832 (inactive),1.64,7850,9430,0.812 (inactive),-0.539,-0.57 (inactive)
CN1CCN(Cc2cccc3cccnc23)CC1CCO (stereo unspecified),0.928 (inactive),1.86,8360,9010,0.709 (inactive),-1.63,-0.585 (inactive)
CC1(C)OC2CO[C@@]3(COS(N)(=O)=O)OC(C)(C)OC3C2O1 (stereo partly specified),0.947 (inactive) and 0.976 (inactive),1.9 and 0.922,9570 and 9420,10100 and 9650,1.94 (inactive),-0.659,1.01 (inactive)
COc1ccc2[nH]cc(CCC(=O)O)c2c1,0.879 (inactive),0.282,8310,9460,0.323 (inactive),-0.35,0.275 (inactive)
O=C(Nc1cc(Br)c(O)c(Br)c1)c1ccccc1,0.856 (inactive),0.708,7950,9290,0.106 (inactive),-0.271,0.2 (inactive)
CN1CCN(NC(=S)Nc2ccc(S(N)(=O)=O)cc2)CC1,0.87 (inactive),0.82,8440,9700,-0.739 (inactive),0.101,0.425 (inactive)
Cc1csc2ncnc(-c3cccc4ncccc34)c12,0.896 (inactive),0.971,7440,8300,0.0854 (inactive),-0.504,-0.49 (inactive)
Cn1nc(C(C)(C)C)cc1NC(=O)Cn1cc(-c2ccccc2N)cn1,0.913 (inactive),1.7,8250,9040,0.154 (inactive),-0.442,-0.46 (inactive)
CSCCC(NC(C)=O)C(=O)O (stereo unspecified),0.861 (inactive),0.784,8190,9520,0.71 (inactive),-0.087,0.53 (inactive)
CN(Cc1noc(C2CCCC2)n1)C(=O)c1nc(=O)[nH]c2ccccc12,0.914 (inactive),1.01,8520,9320,-0.339 (inactive),0.124,-0.525 (inactive)
CCn1ncc(NC(=O)Cn2ccc(-c3ncnn3C)n2)n1,0.85 (inactive),1.24,8780,10300,0.204 (inactive),-0.374,-0.5 (inactive)
Cc1cc(C)nc(-c2cnn(CC(=O)Nc3cc(C)nn3-c3ccccn3)c2)n1,0.882 (inactive),1.32,5870,6650,-0.672 (inactive),-0.181,-0.415 (inactive)
CCN(CC)C(=O)c1c(NC(=O)c2cccs2)sc2c1CCCC2,1.02 (inactive),0.802,1650,1620,0.194 (inactive),0.0357,-0.49 (inactive)
O=C(Nc1nncs1)NC1Cc2ccccc2C1,0.87 (inactive),1.52,8130,9340,-0.741 (inactive),-0.221,-0.6 (inactive)
CCn1ncc(NC(=O)Cn2nc(C)c(-c3cccc(C(C)=O)c3)c2C)n1,0.83 (inactive),2.28,2420,2910,-0.514 (inactive),-0.567,-0.465 (inactive)
Cc1nn(C)c(C)c1-c1ccnc(NCCOCCO)n1,0.905 (inactive),1.28,8320,9200,0.0151 (inactive),-0.129,-0.555 (inactive)
COc1ccccc1C(=O)N1CCC(n2cc(-c3ccccn3)nn2)CC1,0.917 (inactive),1.29,8760,9560,0.129 (inactive),-0.319,-0.23 (inactive)
